Rows were chosen to be rich in hits. Some 4.8% of all compounds tested hit in one or more screens of this group.
hcDAF12 agonist – activates DAF-12 receptor from parasite H. contortus; hit rate 1.4% among 370,000; HEK293 hcDAF-12 lit1-tk-luc reporter, luminescence; 0% DMSO, 100% Δ7-dafachronic acid; activation, % at 6.8 µM; AID 652067;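 active means activation above the mean of all tested compounds plus 3 SD, cut at about 5.5% in these data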;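 further: 100% = response to 3 µM Δ7-dafachronic acid high control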
ssDAF12 agonist – S. stercoralis DAF-12 activation, primary screen; HEK293 ssDAF-12/GRIP1 lit1-tk-luc reporter, luminescence; % of 3 µM dafachronic acid response; activation, % at 6.8 µM; hit rate 1% among 370,000; AID 652126;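 active means activation above the mean over all tested compounds plus 3 SD, cut at about 0.9% in these data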;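 further: 0% = DMSO-only wells and 100% = 3 µM delta7-dafachronic acid wells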
Rev-erbA mod – modulators of human Rev-erb alpha DNA binding; hit rate 0.79% among 370,000; P20393; activity, % at 10 µM; Rev-erbα–FITC-DNA binding, fluorescence polarization, 90 min; AID 1259318;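 active means activity above about 14%, limit read from the data; passing the limit was not always enough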;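 further: 0% = DMSO wells with 35 nM protein and 100% = DMSO wells with 750 nM protein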
Target sequence (P20393 whole entry, looked up): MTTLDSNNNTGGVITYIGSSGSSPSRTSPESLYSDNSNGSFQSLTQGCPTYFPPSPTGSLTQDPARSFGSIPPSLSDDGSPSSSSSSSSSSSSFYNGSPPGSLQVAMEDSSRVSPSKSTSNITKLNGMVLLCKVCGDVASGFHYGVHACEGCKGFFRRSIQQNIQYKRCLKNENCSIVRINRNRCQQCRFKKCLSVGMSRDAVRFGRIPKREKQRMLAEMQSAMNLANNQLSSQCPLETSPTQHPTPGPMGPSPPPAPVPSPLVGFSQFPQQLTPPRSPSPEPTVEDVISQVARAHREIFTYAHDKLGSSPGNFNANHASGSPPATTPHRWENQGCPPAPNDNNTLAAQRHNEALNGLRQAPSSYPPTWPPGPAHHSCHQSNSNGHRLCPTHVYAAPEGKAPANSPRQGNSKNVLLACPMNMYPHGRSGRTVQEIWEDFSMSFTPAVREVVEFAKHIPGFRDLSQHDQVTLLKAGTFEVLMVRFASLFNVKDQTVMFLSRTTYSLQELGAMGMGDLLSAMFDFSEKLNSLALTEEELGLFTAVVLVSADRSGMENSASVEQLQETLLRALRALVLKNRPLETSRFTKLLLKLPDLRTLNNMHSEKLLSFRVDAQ
hgDAF-12 ag – agonists of H. glycines DAF-12 nuclear receptor | activation, % at 6.8 µM | hit rate 1.8% among 370,000 | HEK293 GAL4-hgDAF12 UAS-luciferase reporter, agonist luminescence; normalized to butyrate control;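 active means activation above a cutoff set at the mean of all screened compounds plus 3 SD, cut at about 10% in these data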;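 further: 0% = DMSO wells and 100% = sodium butyrate wells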
DAX1 inh-1 – blocks DAX1 repression of SF-1 activated StAR promoter; AID 652010; inhibition, % at 6.8 µM; HEK293T StAR-luciferase reporter, SF-1/DAX-1 repression relief; hit rate 1.1% among 370,000;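 active means inhibition above the mean over all tested compounds plus 3 SD, cut at about 3.6% in these data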;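 further: 0% = DAX-1 cells with DMSO and 100% = cells lacking DAX-1 with DMSO; higher inhibition means more luminescence from relief of DAX-1 repression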
DAX1 inh-2 – inhibitors of human orphan nuclear receptor DAX1 (NR0B1); inhibition, % at 6.75 µM; P51843; AID 504766; HEK293 Gal4-DAX1 luciferase reporter, luminescence; hit rate 0.99% among 340,000;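 active means inhibition above the mean over all tested compounds plus 3 SD, cut at about 4.2% in these data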;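 further: 0% = DAX1-transfected cells with DMSO and 100% = empty-vector control cells with DMSO; inhibition shows as a rise in luminescence from relieved DAX1 repression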
NR1D1 mod conf – Rev-erb alpha (human) modulation, hit confirmation; shares compounds with Rev-erbA mod; activation, % at 25 µM; Rev-erb alpha FITC-DNA binding, fluorescence polarization, 90 min; hit rate 61% among 3,000;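 active means activation at or above a set limit, or at least 3 SD above the negative control mean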;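 further: 0% = 35 nM protein with DMSO and 100% = 750 nM protein high control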
RORg counter – affects RORgamma DNA binding in a Rev-erb alpha counter-screen | hit rate 8% among 910 | purified RORgamma protein-FITC-DNA binding, fluorescence polarization | shares compounds with Rev-erbA mod | IC50, µM;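 active means Compounds whose fitted half-maximal concentration for disrupting protein-DNA binding is below 10 micromolar; the record names Rev-erb in its text, so the target is in doubt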
Starred values were filed as active, the others as inactive; i = inactive; x = not tested or not shown.

SMILES	hcDAF12 agonist	ssDAF12 agonist	Rev-erbA mod	hgDAF-12 ag	DAX1 inh-1	DAX1 inh-2	NR1D1 mod conf	others
COc1ccc2nc(NC(=O)c3c(C)noc3C)sc2c1	1	0	8	7	2	1	x
COc1ccc(-n2c3c(cc(C(=O)Nc4cccc(C)n4)c2=O)C(=O)CC(C)(C)C3)cc1	-1	-1	33*	-2	-1	0	14
COc1ccc(-c2c(C#N)c(C)nc3c2C(=O)c2ccccc2-3)cc1	-1	-1	151*	-1	-1	0	122*
Cc1ccc(Cc2c(-c3ccc(C#N)cc3)nc3ccc(Br)cn23)cc1	-1	-1	29*	5	1	-1	6
CN(CCO)c1ccc(C=NNc2ccc([N+](=O)[O-])cc2S(=O)(=O)Nc2ccccc2C(=O)O)cc1	-1	-1	21*	-1	-1	x	4
COc1ccc(OC)c(-c2cc(C(=O)Nc3cc(C)n(Cc4ccc(Cl)cc4)n3)no2)c1	1	-1	16*	3	-1	0	5
O=C(Nc1ccc(F)cc1)c1cc(-c2ccncc2)nc2c(Cl)cccc12	2	-1	24*	0	0	-1	9
Fc1cnc(N2CCc3ccccc32)nc1N1CCc2ccccc21	2	0	57*	1	0	2	137*	RORg counter=>40
O=[N+]([O-])c1ccc(Cc2ccccn2)cc1	1	-1	5	7	-2	1	x
Cc1ccc(O)c(C=Nc2cc(C)ccc2O)c1	x	x	x	x	x	-2	x
CN(CC(=O)Nc1ccc(F)cc1)C(=O)COC(=O)CNC(=O)c1sc2ccccc2c1Cl	-1	-1	23*	2	2	1	9
O=C1c2cccc3c(N4CCCCC4)ccc(c23)C(=O)N1CCO	1	0	47*	6	0	-1	33*	RORg counter=>40
CCOC(=O)c1nn(-c2ccc(F)cc2)c(=O)cc1OCC(=O)Nc1cccc(C)c1	0	0	101*	1	3	0	93*	RORg counter=>40
CCc1ccc(NC(=O)CSc2nnc(-c3n[nH]c4ccccc34)n2-c2ccccc2)cc1	3	1	34*	1	-1	0	38*	RORg counter=>40
Cc1ccc(C)c(NC(=O)CN(C)C(=O)c2ccc(-c3ccc(Cl)cc3)o2)c1	-2	-1	26*	-3	0	0	18*
COC(=O)[C@]12C[C@H](CC(=O)NCCCCc3ccccc3)C(=O)N(Cc3ccco3)C1=C[C@H](C1CCCC1)O[C@@H]2C	-4	-1	-1	-2	0	x	x
CCc1ccc(NC(=O)c2sc3nc(C)nc(N4CCN(c5ccccn5)CC4)c3c2C)cc1	-2	0	28*	2	0	-1	21*
COC(=O)c1cccc(Cn2ccc3ccc(-c4ccc5ccn(C(=O)c6cccc(OC)c6)c5c4)cc32)c1	1	-1	39*	-1	-2	x	54*	RORg counter=i
Cc1cc(C)cc(C(=O)NC(=S)Nc2ccc(-c3cc4ccccc4oc3=O)cc2)c1	-6	-3	70*	-12	-2	-3	36*
CN(c1ccc(NC(=O)CCc2c[nH]c3ccccc23)cc1)c1ccccn1	-3	-2	10	0	-1	x	x
CC(=O)NC1CCCCN(C)C1=O (stereo not drawn)	0	-1	0	3	0	x	x
COc1ccccc1C(=O)Nc1nc2ccc(S(C)(=O)=O)cc2s1	1	-1	49*	3	-1	1	31*
COCc1[nH]nc2c1C(c1ccc(C)cc1)NC2=O (stereo not drawn)	-2	-1	-4	3	2	x	x
Brc1ccc(-c2nc3c4ccccc4ccn3c2Cc2ccccc2)cc1	4	0	-6	1	-1	2	x
O=c1oc(C2(O)CCCCC2)cc2ccc(-c3ccc4[nH]ccc4c3)cc12	0	-1	22*	-4	-2	-3	11
SMILES	hcDAF12 agonist	ssDAF12 agonist	Rev-erbA mod	hgDAF-12 ag	DAX1 inh-1	DAX1 inh-2	NR1D1 mod conf	others
CN(Cc1cn(CC2CCCCC2)nn1)S(=O)(=O)c1ccccc1Br	-3	-1	8	-1	1	x	x
Cc1c(C(=O)N2CCN(Cc3ccc4c(c3)OCO4)CC2)sc2ncnc(N3CCN(c4ccccc4F)CC3)c12	-3	-2	22*	-2	-10	-3	18*
COc1ccc(Cl)cc1C(=O)NCC(c1ccco1)N1CCCC1 (stereo not drawn)	4	-1	-2	1	0	0	x
O=S(=O)(c1ccc(S(=O)(=O)N2CCCC2)cc1)N1CCCCCC1	-1	-1	3	-1	0	-1	x
CC(=O)C1=C(C)N(Cc2ccc(Br)cc2)C(=S)NC1c1cccc(F)c1 (stereo not drawn)	-2	-1	8	1	0	x	x
CCSc1nnc(NC(=O)c2cc3c(s2)CCCC3)s1	0	-1	33*	1	0	-1	38*	RORg counter=>40
C/C(=N\NC(=O)COc1cccc(C)c1)c1ccc2ccccc2c1O	0	0	217*	-1	0	1	165*	RORg counter=>40
CS(=O)(=O)N[C@@H]1C[C@@H]2O[C@@H](CO)CC[C@@H]2O[C@@H]1CCc1ccc(-c2ccccc2F)cc1	-1	-2	5	-1	-2	x	x
Cc1ccc(N=Nc2c(=O)[nH]n3c(C)cc(C)nc23)cc1	-1	-1	17*	-3	0	0	4
COc1ccc(-c2cc(-c3nnc(SCC(=O)Nc4ccc(OCc5ccccc5)cc4)n3N)[nH]n2)cc1	1	-1	-26	2	-3	x	x
COCCn1c(-c2ccc(Cl)cc2Cl)nc2c(c(=O)c3ccccc3n2C)c1=O	-3	-1	65*	-3	0	0	23*
COC(=O)c1ccc(N/C=C\C(=O)c2ccc3c(c2)OCO3)cc1	0	-1	118*	-2	1	1	44*	RORg counter=>40
Cc1noc(C)c1NC(=O)Nc1ccc2c(c1)C(=O)N([C@@H](C)CO)C[C@@H](C)[C@H](CN(C)S(=O)(=O)c1ccc(F)cc1)OCCCC[C@H](C)O2	1	-1	-4	2	x	x	x
COC(=O)c1ccc(-c2nc(O)c(C)s2)cc1	-1	-1	1	-2	-1	0	x
Oc1ccc(Cl)cc1N=Nc1ccccc1	-2	-1	-1	3	0	0	x
